In PubChem BioAssay:
Activity calls are given as the source filed them. Unless noted, the rule behind the calls is not given here.

Columns and labels:
[1] = tested on: Wnt5a (protein binding on small-molecule microarray); assay: small molecules binding Wnt5a protein – biophysical, small-molecule microarray, 635/667 nm fluorescence, primary screen (AID 1142); settings: 635 nm fluorescence, higher = more signal;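 note: fluorescence read at 667 nm with signal to noise per printed feature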
[2] = ATP-based viability of Huh7 replicon cells – cell-based, CellTiter-Glo luminescence, basal, 48 h, cytotoxicity control for HCV replication inhibitor project, primary screen (AID 1143); settings: higher = more signal, called active from +8 up or from −8 down;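 note: Huh7 hepatoma cells carrying a hepatitis C replication reporter with no stimulus; test concentration not given here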
[3] = Pseudomonas biofilm growth suppression – PAO1 strain, BacTiter-Glo luminescence, LB-PBS, primary screen (AID 1144); settings: P. aeruginosa PAO1 biofilm, 12 h, higher = more signal
[4] = basal CRE-LacZ reporter activity in PC12 – cell-based, unstimulated, primary screen (AID 1145); settings: no forskolin, luminescence, 4.5 h, higher = more signal, called active from +8 up or from −8 down
[5] = forskolin-driven CRE-LacZ activity in PC12 – cell-based, CRE-LacZ reporter, forskolin-stimulated, primary screen (AID 1146); settings: luminescence, 4.5 h, higher = more signal, called active from +8 up or from −8 down;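 note: PC12 cells with 6xCRE LacZ reporter stimulated by forskolin 10 µM; beta-galactosidase reporter signal reflecting CREB driven transcription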
[6] = target: Streptavidin (Streptomyces avidinii) (UniProt P22629); assay: compounds binding control protein streptavidin – biophysical, small-molecule microarray, 635/667 nm fluorescence, artefact control for SMM compound annotation, primary screen (AID 1147); settings: higher = more signal;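 note: signal reflects streptavidin binding to arrayed compounds as a control protein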
Chain of Streptavidin (Streptomyces avidinii) (P22629 whole entry, looked up): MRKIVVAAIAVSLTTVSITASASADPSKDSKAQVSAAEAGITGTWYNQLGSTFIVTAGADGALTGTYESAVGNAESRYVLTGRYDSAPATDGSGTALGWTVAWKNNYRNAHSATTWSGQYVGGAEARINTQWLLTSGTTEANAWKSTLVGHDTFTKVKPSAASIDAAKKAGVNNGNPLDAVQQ

[7] = probe aInhba binding on compound microarray – biochemical, small-molecule microarray, 635/667 nm fluorescence, primary screen (AID 1148); settings: higher = more signal;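 note: score merges 667nm spot fluorescence with signal-to-noise for antibody binding to printed compounds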
Torsin-1A (Homo sapiens) [8] = target: Torsin-1A (Homo sapiens) (UniProt O14656); assay: TOR1A wild-type binding on microarray – cell lysate, small-molecule microarray, lysate, 635/667 nm, primary screen (AID 1149); settings: COS7 hTOR1A-WT lysate, 635 nm fluorescence, higher = more signal
Chain of Torsin-1A (Homo sapiens) (O14656 whole entry, looked up): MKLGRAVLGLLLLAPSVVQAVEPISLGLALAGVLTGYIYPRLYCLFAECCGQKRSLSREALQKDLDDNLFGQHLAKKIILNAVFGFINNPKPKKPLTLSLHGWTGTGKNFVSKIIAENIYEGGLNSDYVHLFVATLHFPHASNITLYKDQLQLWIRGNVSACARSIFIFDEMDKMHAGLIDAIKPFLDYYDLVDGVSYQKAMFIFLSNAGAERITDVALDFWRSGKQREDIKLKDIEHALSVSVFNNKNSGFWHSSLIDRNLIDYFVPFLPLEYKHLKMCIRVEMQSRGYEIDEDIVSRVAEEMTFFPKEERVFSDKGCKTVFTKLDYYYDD

Torsin-1A (Homo sapiens) [9] = target: Torsin-1A (Homo sapiens) (UniProt O14656); assay: torsin A mutant lysate binding on microarrays – cell lysate, small-molecule microarray, COS7 lysate, 635/667 nm fluorescence, primary screen (AID 1150); settings: COS7 hTOR1A mutant lysate, 635 nm fluorescence, higher = more signal;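 note: score pools 667 nm emission and signal to noise measuring lysate protein binding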
[10] = tested on: Sonic hedgehog protein (Shh); assay: Sonic hedgehog microarray binding compounds – biochemical, small-molecule microarray, 635/667 nm fluorescence, primary screen (AID 1151); settings: 635 nm fluorescence, higher = more signal;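 note: Shh protein binding to compounds spotted on small-molecule microarray slides; score combines spot fluorescence intensity with signal-to-noise across triplicate slides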
[11] = optical density shifts of acrAB sulA E. coli – strain DRC41, OD650, 48 h, E. coli filamentation inducer project, primary screen (AID 1152); settings: higher = more signal, called active from +8 up or from −8 down;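 note: E. coli MC1000 strain DRC41 lacking acrAB efflux pump and sulA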
[12] = probe aLefty1 binding on compound microarray – biochemical, small-molecule microarray, 635/667 nm fluorescence, primary screen (AID 1153); settings: higher = more signal;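 note: score merges spot fluorescence with signal-to-noise ratio from the scanned slide images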
[13] = plasmodial surface anion channel blockers, osmotic lysis – cell-based, P. falciparum Indochina, OD700, 1 h, primary screen (AID 1154); settings: P. falciparum Indochina infected RBC osmotic lysis, higher = more signal, called active from +8 up or from −8 down
[14] = plasmodial surface anion channel blockers, osmotic lysis – cell-based, P. falciparum Indochina, OD700, 2 h, primary screen (AID 1155);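 note: lysis reports solute entry through the parasite surface anion channel PSAC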; settings: P. falciparum Indochina infected erythrocytes, higher = more signal, called active from +8 up or from −8 down
[15] = changes in parasitized red cell lysis, either direction – P. falciparum Indochina, OD700, 3 h, PSAC antagonist project, primary screen (AID 1156); settings: P. falciparum-infected erythrocytes, osmotic lysis, higher = more signal, called active from +8 up or from −8 down
[16] = plasmodial surface anion channel blockers, osmotic lysis – cell-based, P. falciparum Indochina, OD700, 18 h, primary screen (AID 1157); settings: P. falciparum Indochina infected erythrocytes, osmotic lysis OD700, 18 h; higher = more signal, called active from +8 up or from −8 down
[17] = S6 kinase pathway phospho-S6 level changes – cell-based, A549, cytoblot, luminescence, serum-stimulated, primary screen (AID 1158); settings: 5 h, higher = more signal;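 note: serum-stimulated A549 lung adenocarcinoma cells; signal is phosphorylated S6 detected by cytoblot immunostaining with HRP secondary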
[18] = target: NADPH oxidase 2 (Homo sapiens) (UniProt P04839); assay: compounds shifting NOX2 Amplex Red fluorescence – cell-based, HEK293-NOX2, PMA-stimulated, NOX inhibitor project, primary screen (AID 1159); settings: 45 min, higher = more signal, called active from +8 up or from −8 down; note: test concentration not given here
Chain of NADPH oxidase 2 (Homo sapiens) (P04839 whole entry, looked up): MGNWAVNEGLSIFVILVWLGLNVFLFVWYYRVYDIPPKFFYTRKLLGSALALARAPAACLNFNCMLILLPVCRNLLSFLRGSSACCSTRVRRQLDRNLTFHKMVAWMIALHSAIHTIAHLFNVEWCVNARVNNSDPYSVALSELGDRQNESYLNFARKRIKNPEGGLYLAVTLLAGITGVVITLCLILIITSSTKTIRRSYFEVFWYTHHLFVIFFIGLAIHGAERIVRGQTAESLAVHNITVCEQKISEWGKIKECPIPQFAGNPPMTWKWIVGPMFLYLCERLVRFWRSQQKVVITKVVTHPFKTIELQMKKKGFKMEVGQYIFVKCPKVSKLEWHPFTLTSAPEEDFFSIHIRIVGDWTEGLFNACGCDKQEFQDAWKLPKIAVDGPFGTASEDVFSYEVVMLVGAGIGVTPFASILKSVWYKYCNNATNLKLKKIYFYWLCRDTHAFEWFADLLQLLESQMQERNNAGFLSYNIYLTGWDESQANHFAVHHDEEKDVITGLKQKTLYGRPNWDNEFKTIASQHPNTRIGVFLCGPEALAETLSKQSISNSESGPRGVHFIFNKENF

[19] = target: NADPH oxidase 4 (Homo sapiens) (UniProt Q9NPH5); assay: compounds shifting NOX4 Amplex Red fluorescence – cell-based, HEK293-NOX4, tetracycline-induced, NOX inhibitor project, primary screen (AID 1160); settings: HEK293-NOX4, Amplex Red H2O2 fluorescence, 45 min; higher = more signal, called active from +8 up or from −8 down
Chain of NADPH oxidase 4 (Homo sapiens) (Q9NPH5 whole entry, looked up): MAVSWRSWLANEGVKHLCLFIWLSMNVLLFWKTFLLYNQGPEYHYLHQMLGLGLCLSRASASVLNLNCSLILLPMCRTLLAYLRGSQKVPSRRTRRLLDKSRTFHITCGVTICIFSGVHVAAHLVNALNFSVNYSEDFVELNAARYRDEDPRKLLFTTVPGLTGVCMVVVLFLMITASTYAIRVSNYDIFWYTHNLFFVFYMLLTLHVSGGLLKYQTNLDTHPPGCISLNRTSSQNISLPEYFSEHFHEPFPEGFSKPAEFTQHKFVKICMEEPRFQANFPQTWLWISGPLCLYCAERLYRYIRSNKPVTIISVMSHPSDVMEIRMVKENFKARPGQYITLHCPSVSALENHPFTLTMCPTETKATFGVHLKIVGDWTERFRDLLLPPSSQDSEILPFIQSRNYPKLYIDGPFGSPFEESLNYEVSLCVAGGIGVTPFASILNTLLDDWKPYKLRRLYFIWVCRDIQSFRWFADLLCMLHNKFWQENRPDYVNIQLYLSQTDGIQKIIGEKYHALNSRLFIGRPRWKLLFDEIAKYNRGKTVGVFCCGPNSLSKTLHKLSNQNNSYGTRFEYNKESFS

[20] = target: NADPH oxidase 5 (Homo sapiens) (UniProt Q96PH1); assay: compounds shifting NOX5 Amplex Red fluorescence – cell-based, HEK293-NOX5, NOX inhibitor project, primary screen (AID 1161); settings: HEK293-NOX5, ionomycin, 45 min, higher = more signal
Chain of NADPH oxidase 5 (Homo sapiens) (Q96PH1 whole entry, looked up): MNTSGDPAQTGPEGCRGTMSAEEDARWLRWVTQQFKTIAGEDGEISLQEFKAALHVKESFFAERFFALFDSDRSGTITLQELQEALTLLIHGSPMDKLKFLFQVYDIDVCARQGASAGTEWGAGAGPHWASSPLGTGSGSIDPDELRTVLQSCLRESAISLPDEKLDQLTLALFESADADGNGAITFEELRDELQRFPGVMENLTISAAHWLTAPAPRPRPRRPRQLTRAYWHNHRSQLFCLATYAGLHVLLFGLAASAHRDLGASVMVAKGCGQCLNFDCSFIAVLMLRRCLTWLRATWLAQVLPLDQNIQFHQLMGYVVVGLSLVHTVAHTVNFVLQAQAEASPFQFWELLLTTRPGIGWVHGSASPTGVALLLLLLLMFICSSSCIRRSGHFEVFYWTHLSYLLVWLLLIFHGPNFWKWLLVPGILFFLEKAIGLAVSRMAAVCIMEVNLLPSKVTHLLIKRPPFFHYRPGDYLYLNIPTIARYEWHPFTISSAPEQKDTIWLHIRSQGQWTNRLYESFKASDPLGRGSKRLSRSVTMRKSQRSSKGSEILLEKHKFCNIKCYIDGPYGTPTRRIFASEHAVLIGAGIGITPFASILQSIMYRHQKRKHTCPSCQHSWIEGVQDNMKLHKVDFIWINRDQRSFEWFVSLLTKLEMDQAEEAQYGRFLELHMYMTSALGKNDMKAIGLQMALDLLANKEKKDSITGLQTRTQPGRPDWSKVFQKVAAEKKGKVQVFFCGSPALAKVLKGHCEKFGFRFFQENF

Structure (SMILES) | composite z-score [1] | z-score [2] | z-score [3] | z-score [4] | z-score [5] | composite z-score [6] | composite z-score [7] | composite z-score (Torsin-1A (Homo sapiens) [8]) | composite z-score (Torsin-1A (Homo sapiens) [9]) | composite z-score [10] | z-score [11] | composite z-score [12] | z-score [13] | z-score [14] | z-score [15] | z-score [16] | z-score [17] | z-score [18] | z-score [19] | z-score [20]
COc1ccc(C(O)C2C=CC3C(=O)N(C)C(=O)C3N2N(c2ccccc2)c2ccccc2)c2ccccc12 (stereo not given) | 0.151 | 0.497 (inactive) | -0.347 (inactive) | 0.246 (inactive) | 1.1 (inactive) | 0.797 | 0.0342 | 0.415 | 0.526 | 1.11 | -1.24 (inactive) | 0.407 | 1.24 (inactive) | 1.4 (inactive) | 0.39 (inactive) | 1.32 (inactive) | -1.19 | -0.549 (inactive) | -0.247 (inactive) | -0.716
CN(C)CCCC[C@@H]1NC(=O)[C@H]2C[C@@H](C(=O)NCCCCCN)[C@@H](c3cccc(OCCO)c3)N2C1=O | 0.456 | -1.01 (inactive) | 0.767 (inactive) | 0.155 (inactive) | 0.421 (inactive) | 1.13 | 0.495 | 1.99 | 2.15 | 1.28 | 0.675 (inactive) | 1.28 | 1.9 (inactive) | 0.112 (inactive) | -1.16 (inactive) | 0.129 (inactive) | 0.204 | 0.653 (inactive) | 0.222 (inactive) | 1.52
C=CC[C@@]1(C(=O)N2CCCCC2)N=C(c2ccc(OCCCO)cc2)O[C@@H]1c1ccccc1CN=[N+]=[N-] | 0.381 | -4.96 (inactive) | -0.703 (inactive) | 3.77 (inactive) | 0.51 (inactive) | 1.77 | 0.233 | 0.342 | 0.711 | 0.466 | 0.279 (inactive) | 0.393 | 26 (active) | 16 (active) | 2.79 (inactive) | 1.04 (inactive) | 1.32 | -0.935 (inactive) | 1.43 (inactive) | 1.05
C[N+](C)(C)CCCC[C@@H]1NC(=O)[C@@H]2C[C@H](C(=O)NCCCCCCNC(=O)CS)[C@H](c3ccc(O)cc3)N2C1=O | -0.387 | -0.195 (inactive) | -0.421 (inactive) | 0.0165 (inactive) | 1.45 (inactive) | 0.553 | -0.0963 | 0.296 | 0.461 | 0.586 | -0.432 (inactive) | -0.101 | 2.2 (inactive) | 0.244 (inactive) | -3.26 (inactive) | -0.114 (inactive) | -0.489 | 0.614 (inactive) | 0.449 (inactive) | 0.0101
COc1ccc([Si](C)(C)[C@@H]2[C@@H](CCn3cc(CCO)nn3)O[C@]3(C(=O)N(Cc4cccc(N5C(=O)c6cccc7cccc5c67)c4)c4ccccc43)[C@H]2C)cc1 | 0.206 | -7.96 (inactive) | 0.000859 (inactive) | 2.93 (inactive) | -1.45 (inactive) | 0.942 | -0.0589 | 0.119 | 0.141 | 2.08 | 0.259 (inactive) | -0.0011 | 4.42 (inactive) | 1.6 (inactive) | 1.22 (inactive) | -0.682 (inactive) | 1.16 | 1.58 (inactive) | 1.76 (inactive) | 1.3
COc1ccc([Si](C)(C)[C@H]2[C@H](CC(=O)N3CCC[C@H]3CO)O[C@@]3(C(=O)N(Cc4cccc(N5CCOC5=O)c4)c4ccccc43)[C@@H]2C)cc1 | 0.307 | -5.09 (inactive) | 0.621 (inactive) | 0.395 (inactive) | -0.135 (inactive) | 0.0063 | -0.0468 | 0.716 | 0.58 | 1.99 | 1.18 (inactive) | -0.017 | 4.76 (inactive) | 1.13 (inactive) | 0.618 (inactive) | 0.722 (inactive) | 0.305 | 1.73 (inactive) | 1.76 (inactive) | 4.67
CCCCN1CC=CC23O[C@@H]4C=CCCOC(=O)C4[C@H]2C(=O)N(CCCCCO)[C@@H]3C1=O (stereo not given in full) | -0.276 | 0.342 (inactive) | -0.0153 (inactive) | 0.199 (inactive) | 0.794 (inactive) | -0.525 | -0.233 | 0.226 | 0.735 | -0.198 | 0.4 (inactive) | -0.363 | 1.47 (inactive) | 0.48 (inactive) | 2.26 (inactive) | 0.331 (inactive) | -0.0028 | 1.28 (inactive) | 0.0393 (inactive) | 1.46
COCCOC(=O)N1C(=O)[C@@]2(c3ccccc31)[C@H](C(=O)N1CCCCCCC1)[C@H]1C(=O)O[C@H](c3ccccc3)[C@H](c3ccccc3)N1[C@@H]2c1ccc(OCCO)cc1 | 2.59 | -2.7 (inactive) | -0.276 (inactive) | -1.29 (inactive) | -0.791 (inactive) | 4.29 | 2.4 | 3.22 | 3.39 | 2.31 | -0.448 (inactive) | 3.13 | 8.64 (active) | 1.89 (inactive) | 1.31 (inactive) | 0.976 (inactive) | 0.213 | -0.0367 (inactive) | 0.867 (inactive) | 1.53
COc1ccc([Si](C)(C)[C@@H]2[C@@H](CC(=O)N3CCC[C@H]3CO)O[C@]3(C(=O)N(Cc4cccc(I)c4)c4ccccc43)[C@H]2C)cc1 | 0.557 | -4.27 (inactive) | 0.452 (inactive) | 0.12 (inactive) | -0.845 (inactive) | 0.168 | -0.0582 | 1.36 | 0.789 | 2.14 | -0.423 (inactive) | -0.111 | 6.47 (inactive) | 0.966 (inactive) | 1.39 (inactive) | 0.917 (inactive) | 2.02 | 2.97 (inactive) | 0.91 (inactive) | 4.33
